Assay results as given in PubChem BioAssay AID908 (National Center for Advancing Translational Sciences (NCATS), 2007).
This is one part of the list. Entries that show only a call come without a potency. Records with an inconclusive call do not appear. Active and inactive are the calls of the source. The call rests on the fitted dose curve; in most records, active means well fitted inhibition curve with a large enough effect in the main read-out, with a control signal flat; inconclusive means small, poorly fitted or top-dose-only effect, or a change in a side signal; inactive means no such curve, though single readings can be large or run the other way.

These compounds were tested against Caspase-7 (Homo sapiens) (UniProt P55210) (assay: Concentration-Response Counterscreen for Redox Active Inhibitors of Caspase-7: Cysteine). Details: caspase-7 enzyme with cysteine, fluorogenic substrate; series mostly up to 57.5 µM.
Sequence of Caspase-7 (Homo sapiens) (P55210 24-198 limits assumed): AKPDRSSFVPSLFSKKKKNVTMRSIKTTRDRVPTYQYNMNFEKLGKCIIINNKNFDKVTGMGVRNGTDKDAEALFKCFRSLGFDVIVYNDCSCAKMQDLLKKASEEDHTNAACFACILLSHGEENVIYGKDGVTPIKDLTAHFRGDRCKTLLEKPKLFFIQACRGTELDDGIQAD
Sequence of Caspase-7 (Homo sapiens) (P55210 207-303 limits assumed): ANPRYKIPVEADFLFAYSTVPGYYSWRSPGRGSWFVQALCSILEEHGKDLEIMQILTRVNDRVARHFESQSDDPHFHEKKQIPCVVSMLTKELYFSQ
Description: NIH Molecular Libraries Screening Centers Network [MLSCN]
NIH Chemical Genomics Center [NCGC]
PI Name: Dr. James Wells,
Dr. Enrique Perez-Paya, Dr.Janice Williams, Dr. Dennis Wolan, a person
The caspases (Cysteine Aspartyl Protease) comprise a related family of 14 dimeric proteases that are critical mediators of apoptosis (programmed cell death) and inflammation. The caspases represent an important class of drug targets for stroke, ischemia, cancer and inflammatory diseases. […] One goal of this project was to identify compounds that act as allosteric inhibitors via stabilizing the procaspase form of the enzyme. […]
The biochemical assay was configured using purified caspase 7 at a high enzyme concentration to promote formation of the homodimers and thus facilitate the identification of allosteric inhibitors. […] After initiation of the assay with substrate the plates were rapidly read using an automated robotic system (Kalypsys, Inc.) to maintain consistent timing. […] Product formation was also measured after 1 hour. […]
Caspase 7 was prepared in buffer (50 mM HEPES pH 7.5, 50 mM KCl, 200 mM NaCl, 10 mM Cys (Aldrich cat# 861677), 0.1% CHAPS) at a concentration of 66.6 nM and 3 uL was dispensed to all wells using black solid Kalypsys 1536-well plates. […] The plates were then exposed using 405 nm excitation/520 nm emission filters for 4 sec and read at 20 sec intervals for 3 min. […]
For CCN1C(=O)/C(=C2/Sc3ccccc3N2CCCS(=O)(=O)O)SC1=S, the Potency was “inactive”. N#CC1=C(N)Oc2cc(O)ccc2C1C1CCCCC1 (configuration not stated) was tested, and the Potency was 25.1 µM (active).
